TEAD-YAP inh: TEAD-YAP interaction inhibition. HEK-TIYL cells, TEAD-Gal4/YAP UAS-luciferase luminescence. inhibition, % at 9.12 µM. actives 1.4% (n = 640,000). AID 1259422; in the data active means inhibition above about 32%;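 further: 0% = median of test compound wells and 100% = reference inhibitor wells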
GPR151 activ: activates the human receptor GPR151; PathHunter beta-arrestin GPR151 cells, luminescence; activation, % at 11.2 µM; actives 1% (n = 650,000); AID 1508602; in the data active means activation above about 4.9%;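 further: 0% = median of compound wells and 100% = cells with positive control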
Target sequence (Q8TDV0 whole entry, looked up): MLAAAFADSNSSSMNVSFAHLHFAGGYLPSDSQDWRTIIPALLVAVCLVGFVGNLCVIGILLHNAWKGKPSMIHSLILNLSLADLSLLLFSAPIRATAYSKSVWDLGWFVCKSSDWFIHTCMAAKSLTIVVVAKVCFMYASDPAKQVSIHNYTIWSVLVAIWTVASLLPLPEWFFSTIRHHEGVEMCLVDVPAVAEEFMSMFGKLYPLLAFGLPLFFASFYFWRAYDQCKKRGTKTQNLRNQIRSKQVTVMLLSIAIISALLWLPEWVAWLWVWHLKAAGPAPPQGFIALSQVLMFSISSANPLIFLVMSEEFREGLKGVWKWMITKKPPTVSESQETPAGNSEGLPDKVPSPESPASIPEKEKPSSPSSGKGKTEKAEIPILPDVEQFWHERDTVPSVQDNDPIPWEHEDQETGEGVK
FBW7 act: human FBW7 E3 ligase activation, primary screen; Q969H0; AlphaScreen FBW7–phospho-cyclin E peptide binding, activator screen; normalized activity (activation), % at 26.1 µM; actives 0.13% (n = 650,000); AID 1259310; in the data active means normalized activity above about 1.9%;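 further: purified mutant Fbw7 with reduced substrate affinity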
MITF primary: blocks human microphthalmia-associated transcription factor; O75030; AlphaScreen MITF homodimerization, bead proximity signal; inhibition, % at 2.6 µM; actives 0.91% (n = 650,000); in the data active means inhibition above about 50%;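 further: 0% = vehicle wells with protein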
MITF inh conf: confirmation of human MITF inhibitors; shares compounds with MITF primary; AlphaScreen MITF homodimerization, biotin/His-MITF beads; inhibition, % at 2.6 µM; actives 16% (n = 4,700);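 active means inhibition above a cutoff derived from the DMSO control wells, cut at about 28% in these data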;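 further: 0% = MITF dimer wells with DMSO only; inhibitors lower the bead chemiluminescence by keeping MITF from dimerizing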
AlphaScreen DR: optically interferes with AlphaScreen signal in dose response. AID 1259373. AlphaScreen optical interference counterscreen, cell-free. actives 6% (n = 480). IC50, µM. shares compounds with MITF primary; call rule not given here
AS interf ctr: AlphaScreen optical interference, counter-screen; inhibition, % at 2.6 µM; shares compounds with MITF primary; AID 1259376; LysRS AlphaScreen counterscreen, signal interference, triplicate; actives 7.6% (n = 4,700);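 active means inhibition above a cutoff derived from the DMSO control wells, cut at about 30% in these data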
* marks the source's active call; other numbers are inactive results; . = no result shown; ! = not active in a repeat. Sampled rows, rich in hits. Any-hit rate of the full collection: about 3.5%.

SMILES	TEAD-YAP inh	GPR151 activ	FBW7 act	MITF primary	MITF inh conf	AS interf ctr	others
CC(C)c1ccc(OCCOCCN2CCN(C)CC2)cc1	-3	-2	0	59*	11	31*
CC(NC(=O)c1cc(S(=O)(=O)N2CCc3ccccc32)cn1C)c1ccccc1 (stereo unspecified)	-11	2	0	-13	.	.
COc1cc(OC)c(OC)cc1CN1CCN(Cc2cccc(C)c2)CC1	0	1	0	83*	-2	16
COc1cc(CN2CCN(Cc3ccccc3C)CC2)cc(OC)c1OC	-7	3	0	64*	-7	0
O=[N+]([O-])c1cccc(CN2CCC(N3CCCC3)CC2)c1	2	1	0	14	.	.
CC(=O)Nc1ccc(Nc2nc(Nc3ccncn3)nc3c2ncn3C(C)C)cc1	-9	-1	0	4	.	.
O=C(c1ccccc1)c1ccc(OCCN2CCOCC2)cc1	-14	0	0	83*	2	4
Cc1cn2c3c(=O)n(C)c(=O)n(C)c3nc2n1CCc1ccccc1	10	-1	0	55*	-4	16
COc1ccc(CNc2nc(Nc3ccc(N4CCOCC4)cc3)nc3nc[nH]c23)cc1	-16	1	0	1	.	.
CCN1CCN(c2nc3ccc(OC(=O)COc4ccccc4)cc3s2)CC1	-34	-2	0	11	.	.
Cc1ccc(C)n1C(CC(=O)O)c1ccsc1 (stereo unspecified)	4	1	0	80*	68*	11	AlphaScreen DR=>6.8
COc1cc(CN2CCN(Cc3ccccc3C)CC2)cc(OC)c1O	-5	-1	0	59*	-8	-1
O=C(CN1CCN(Cc2nc(-c3ccc(F)cc3)cs2)CC1)NCc1ccco1	-12	1	0	70*	18	4
CCc1ccc(C2=CC(c3ccc(Cl)cc3)n3nnnc3N2)cc1 (stereo unspecified)	6	2	0	6	.	.
COc1ccc2ccccc2c1CN1CCSCC1	14	0	0	54*	-6	-5
O=C(O)C1CC=CCC1C(=O)Nc1nncs1 (stereo unspecified)	2	3	0	53*	48*	-4	AlphaScreen DR=>6.5
CC(=O)c1ccccc1NC(=O)COC(=O)CC1CCCCC1	2	-2	0	3	.	.
COc1ccccc1NC(=O)CN1CCN(CC(=O)Nc2ccccc2OC)CC1	0	-2	0	-29	.	.
COc1cc(CN(C)CCN(C)C)cc([N+](=O)[O-])c1O	-1	1	0	56*	10	12
O=C1N[C@@H](Cc2cnc[nH]2)C(=O)N2CCN(Cc3ccccc3F)C[C@H]12	-16	0	0	-11	.	.
CCn1ccnc1CN1CCc2c([nH]c3ccccc23)C1c1cccc(C)n1 (stereo unspecified)	-35	1	0	17	.	.
Nn1c(SCC(=O)Nc2cc(C(F)(F)F)ccc2Cl)nnc1-c1cccnc1	-4	2	0	-2	.	.
COc1ccc(OC)c(/C=C2\Oc3c(ccc(O)c3CN3CCN(C)CC3)C2=O)c1	2	2	0	-17	.	.
COC(=O)c1ccc(C(=S)NCC2(N3CCOCC3)CCCCC2)cc1	-2	-1	0	-4	.	.
CC(=O)c1c(C)oc2c(Cl)c(Cl)c(O)cc12	2	0	0	1	.	.
SMILES	TEAD-YAP inh	GPR151 activ	FBW7 act	MITF primary	MITF inh conf	AS interf ctr	others
O=[N+]([O-])c1ccc(CN2CCN(C3CCCC3)CC2)cc1	-3	-1	0	61*	1	-4
O=C(Cc1cccc2ccccc12)N/N=C\c1ccccc1[N+](=O)[O-]	13	2	0	14	.	.
CCOCCCNCC(=O)Nc1ccccc1N1CCOCC1	-4	-1	0	51*	6	10
COc1cc(/C=N/NC(=O)c2ccccn2)ccc1OC(C)=O	-51	-2	0	6	.	.
CCC(CC)NC(=O)c1ccc(Cl)cc1[N+](=O)[O-]	5	-1	0	74*	1	9
Cc1cc(OCCCCNCCO)ccc1C(C)C	3	-1	0	62*	-12	-3
CCn1nc(C(=O)N(CC2CCCO2)c2nc3ccc(C)cc3s2)cc1C (stereo unspecified)	-19	2	0	10	.	.
C=CCNC(=O)CN1CCN(Cc2nc(-c3ccccc3)cs2)CC1	-19	-3	0	70*	-18	2
Cc1cc(C)c(C)c(S(=O)(=O)N2CCN(CC(O)COCc3ccco3)CC2)c1C (stereo unspecified)	-3	-1	0	51*	7	12
CCn1c2ccccc2c2cc(CN3CCN(Cc4cc(OC)c(OC)c(OC)c4)CC3)ccc21	1	-1	1	61*	1	2
O=C(c1ccc(=O)oc1)N1CCc2ccccc21	4	0	0	74*	76*	11	AlphaScreen DR=>7.5
O=[N+]([O-])c1cccc(CN2CCN(S(=O)(=O)c3ccccc3)CC2)c1	3	0	0	70*	15	14
CC1(C)CC(=O)C2=C(C1)N(c1cccc(C(F)(F)F)c1)C(N)=C(C#N)C2c1ccc2c(c1)OCO2 (stereo unspecified)	0	1	0	4	.	.
COc1cccc(C(NC(=O)c2ccccc2)c2ccc3cccnc3c2O)c1 (stereo unspecified)	13	-1	-2	17	.	.
CCOC(=O)c1nccn1Cc1c(F)cccc1Cl	-10	1	0	-11	.	.
COc1ccc(C(=O)Nc2ccc(OC(C)C)cc2)cc1OC	-10	-9	0	-1	.	.
O=C(CCC1CCCCC1)Nc1nc2ccccc2s1	-32	1	0	92*	7	11
O=C(Nc1ccc(O)c(-c2nc3ccccc3s2)c1)c1cccc(Oc2ccccc2)c1	0	1	0	61*	3	1
CC(C)c1ccc(OCC(=O)NCCS(=O)(=O)N2CCc3ccccc32)cc1	3	1	0	81*	-7	-2
Nc1ccc(O)c(C(=O)O)c1	-4	-2	0	75*!	82*	-5	AlphaScreen DR=>6.5
CCOc1ccc(CN2CCN(Cc3cc(OC)ccc3OC)CC2)cc1	6	-1	0	79*	8	22
COc1ccc(OC)c(CN2CCC(N3CCCCC3)CC2)c1	8	0	0	52*	10	9
Cn1cc(-c2[nH]nc3nc(-c4ccc(CN)cc4)ccc23)cn1	17	0	0	-6	.	.
Cc1ccc(-n2c(SCC(=O)NCC3CCCO3)nnc2-c2ccncc2)cc1C (stereo unspecified)	2	-1	0	3	.	.
CCOC(=O)c1c(/N=C/c2c(C)[nH]n(-c3ccc(C)cc3)c2=O)sc(C)c1-c1ccc2cc(OC)ccc2c1	3	0	0	5	.	.
O=C(Nc1cc(NC(=O)c2ccccc2)c(C(=O)O)cc1C(=O)O)c1ccccc1	-17	-1	0	-7	.	.
COc1ccc(C(c2nnnn2C(C)(C)C)N2CCN(c3ccccc3OC)CC2)cc1 (stereo unspecified)	-2	0	0	11	.	.
CCOC(=O)CCCCC(=O)c1[nH]c(=O)[nH]c1CSC(=N)N	-8	0	0	45	.	.
C=CCc1cccc(Cl)c1OCCCNCCN1CCOCC1	9	0	0	56*	5	20
